This note sets out measurements from ChEMBL document CHEMBL1157539, “Thousands of chemical starting points for antimalarial lead identification” (Nature, 2010).

Type in all cases: functional
For experiment [1], the system named is Plasmodium falciparum. Briefly: GSK_TCMDC: Inhibition of Plasmodium falciparum 3D7 in whole red blood cells, using parasite LDH activity as an index of growth. Test compounds present at 2uM.
For experiment [2], the system named is Plasmodium falciparum. Briefly: GSK_TCMDC: Inhibition of Plasmodium falciparum Dd2 in whole red blood cells, using parasite LDH activity as an index of growth. Test compounds present at 2uM.
The subject of the next experiment is HepG2. The experiment can be described thus: GSK_TCMDC: Percent inhibition of human HepG2 cell line. Test compounds present at 10uM.

Regarding `COc1cc(C(=O)Nc2cccc(-c3nc4ccccc4[nH]3)c2)ccc1OC(C)=O`, the values for the Inhibition in the experiment on Plasmodium falciparum [1], in the experiment with Plasmodium falciparum [2] and in the experiment with HepG2 were 83%, 37% and 16%, respectively.

Consider `CS(=O)(=O)c1cccc(-c2cnc(N)c3cc(-c4ccc5c(c4)OCO5)ccc23)c1.O=CO`, for which the Inhibition (in general, how much of the control response was suppressed) is on record as 91% in the experiment on Plasmodium falciparum [1], 23% in the experiment with Plasmodium falciparum [2] and 37% in the experiment on HepG2.

Take `CN(C)Cc1ccc(O)c(-c2ccc(C(C)(C)C)cc2)n1.Cl`: the Inhibition in the experiment with Plasmodium falciparum [1] was 86%; in the experiment with Plasmodium falciparum [2] it was 25%; in the experiment with HepG2, 0%.

Consider `CN1CCN(CC(=O)Nc2ccc(-c3ccc(-c4nc5cc(C(F)(F)F)ccc5[nH]4)s3)cc2)CC1`, for which the Inhibition in the experiment with Plasmodium falciparum [1] was 100%; with Plasmodium falciparum [2], 73%; with HepG2, 84%.

For `N#Cc1ccc(-c2nc3c(N4CCCC4)cccc3n2CCNCc2ccccc2)cc1.O=C(O)C(F)(F)F`, the Inhibition was determined as 100% in the experiment on Plasmodium falciparum [1], 99% in the experiment on Plasmodium falciparum [2] and 2% in the experiment on HepG2.

On to `CC1SC(=S)NC1C(=O)O` (configuration not stated), for which the Inhibition in the experiment with Plasmodium falciparum [1] is listed as 94%; with Plasmodium falciparum [2], 0%; in the experiment with HepG2, 3%.

On to `COc1c(C2CCN(CCCCNC(=O)c3oc(-c4ccc(Cl)cc4)cc3CO)CC2)ccc2c1CCCC2`, for which the Inhibition was found to be 100% in the experiment on Plasmodium falciparum [1], 95% in the experiment on Plasmodium falciparum [2] and 80% in the experiment with HepG2.

Take `CCOCCCNc1sc(S(=O)(=O)c2ccccc2)nc1S(=O)(=O)c1ccc(C)cc1`: the Inhibition in the experiment with Plasmodium falciparum [1] was 96%; with Plasmodium falciparum [2] it was 87%; with HepG2 it was 0%.

As to `O=C(Nc1ccc2c(c1)CCN(C1CCC1)CC2)c1cn(-c2ccccc2)nc1-c1ccccc1.O=C(O)C(F)(F)F`, the Inhibition in the experiment with Plasmodium falciparum [1] turned out to be 100%; in the experiment on Plasmodium falciparum [2], 10%; with HepG2, 38%.

Regarding `Cn1cnc(CCNC(=O)c2ccc(-c3cccc(-c4nc5cc(C(F)(F)F)ccc5[nH]4)c3)cc2)c1`, the Inhibition in the experiment with Plasmodium falciparum [1] was 100%; with Plasmodium falciparum [2] it was 93%; with HepG2 it was 25%.

For the compound `COc1ccc(N2CCN(CCCCNC(=O)c3ccc(NC(=O)c4cccc(Cl)c4)cc3)CC2)c(OC)c1`, the Inhibition was determined as 100% with Plasmodium falciparum [1], 33% in the experiment with Plasmodium falciparum [2] and 18% with HepG2.

Turning to `CC(CCCC(=O)Nc1ccc(CC(C)NCCc2cccc(Cl)c2)cc1)NCCc1cccc(Cl)c1` (configuration not stated), the results for the Inhibition in the experiment on Plasmodium falciparum [1], in the experiment with Plasmodium falciparum [2] and in the experiment on HepG2 were 100%, 14% and 98%, respectively.

Consider `Br.CCCOC(=O)c1ccc(OCCCON2C(=N)N=C(N)NC2(C)C)cc1`, for which the Inhibition turned out to be 95% in the experiment with Plasmodium falciparum [1], 97% in the experiment with Plasmodium falciparum [2] and 61% with HepG2.

Consider `CS(=O)(=O)c1ccccc1CNC(=O)c1cccc(-c2ccc(-c3nc4cc(C(F)(F)F)ccc4[nH]3)cc2)c1`, for which the Inhibition in the experiment on Plasmodium falciparum [1] is on record as 95%; in the experiment on Plasmodium falciparum [2] it was 7%; in the experiment with HepG2, 86%.

On to `CCNc1cc(C(=O)NC(Cc2ccccc2)C(O)CNC(C)(C)CCCC(C)C)c(F)c(N2CCCS2(=O)=O)c1.O=CO` (configuration not stated), for which the Inhibition with Plasmodium falciparum [1] stood at 98%; in the experiment with Plasmodium falciparum [2] it was 97%; with HepG2, 0%.

For `CN1CCc2cc(CN3CC4(C)CC3CC(C)(C)C4)c(O)cc2C(c2ccccc2)C1.Cl` (configuration not stated), the Inhibition in the experiment with Plasmodium falciparum [1] was 98%; in the experiment on Plasmodium falciparum [2], 88%; in the experiment with HepG2, 0%.

`Cc1cc(N2CCC(NS(=O)(=O)c3cccc4cccnc34)CC2)nc(Nc2cccc(C#N)c2)n1.O=C(O)C(F)(F)F`: the Inhibition came to 98% in the experiment on Plasmodium falciparum [1], 87% in the experiment with Plasmodium falciparum [2] and 12% in the experiment with HepG2.

Turning to `O=[N+]([O-])c1ccccc1C=NN=c1c2c([nH]c3ccccc13)CCCC2`, the Inhibition came to 97% in the experiment with Plasmodium falciparum [1], 99% in the experiment with Plasmodium falciparum [2] and 0% with HepG2.

On to `CN1CCN(CC(=O)Nc2cccc(-c3cccc(-c4nc5cc(F)ccc5[nH]4)c3)c2)CC1`, for which the figures for the Inhibition in the experiment on Plasmodium falciparum [1], in the experiment with Plasmodium falciparum [2] and in the experiment on HepG2 were 100%, 98% and 16%, respectively.

With `CCn1c(-c2ccccc2)cc2nnc3ccccc3c21`, the Inhibition turned out to be 92% with Plasmodium falciparum [1], 87% in the experiment with Plasmodium falciparum [2] and 34% in the experiment on HepG2.

Take `c1ccc2c(NCCc3c[nH]cn3)c3ccccc3nc2c1`: the results for the Inhibition in the experiment with Plasmodium falciparum [1], with Plasmodium falciparum [2] and in the experiment on HepG2 were 91%, 0% and 20%, respectively.

With `CC(C)c1ccc(OCC(O)CN(CCN2CCOCC2)C(=O)Nc2ccc(Br)cc2)cc1.O=C(O)C(F)(F)F` (configuration not stated), the Inhibition came to 98% in the experiment on Plasmodium falciparum [1], 44% in the experiment on Plasmodium falciparum [2] and 6% with HepG2.

Consider `Nc1nc(N)c2c(ccc3c2ccn3Cc2ccc(-c3ccccc3)cc2)n1`, for which the Inhibition worked out at 98% with Plasmodium falciparum [1], 93% in the experiment on Plasmodium falciparum [2] and 100% in the experiment on HepG2.

Take `Cc1cc(Nc2nc(NCc3cccnc3)nc3ccccc23)n[nH]1`: the values for the Inhibition in the experiment with Plasmodium falciparum [1], in the experiment on Plasmodium falciparum [2] and in the experiment with HepG2 were 100%, 33% and 11%, respectively.

As for `OCCOCCNCc1cccc(C#Cc2cc3ncnc(Nc4ccc(OCc5cccc(F)c5)c(Cl)c4)c3s2)n1`, the Inhibition in the experiment on Plasmodium falciparum [1] is given as 96%; with Plasmodium falciparum [2], 46%; with HepG2, 35%.

Turning to `CCCCN(CCCC)CCNC(=O)c1cc(OC(F)(F)F)ccc1O`, the values for the Inhibition in the experiment with Plasmodium falciparum [1], in the experiment on Plasmodium falciparum [2] and with HepG2 were 93%, 90% and 8%, respectively.

On to `O=C(O)C(F)(F)F.OCC1CCN(Cc2ccc(-c3ccc(-c4nc5cc(F)ccc5[nH]4)s3)cc2)CC1`, for which the Inhibition in the experiment on Plasmodium falciparum [1] amounted to 100%; with Plasmodium falciparum [2], 98%; in the experiment on HepG2, 14%.

For `COc1ccc(C2N=C(N)N=C(N)N2OCc2ccccc2)cc1OC.Cl` (configuration not stated), the Inhibition in the experiment on Plasmodium falciparum [1] amounted to 95%; in the experiment on Plasmodium falciparum [2], 2%; with HepG2, 1%.

With `COc1ccc2nccc([C@@H](O)CN3CCC(NCc4nc5cc(F)ccc5o4)CC3)c2c1.O=C(O)C(=O)O`, the Inhibition stood at 100% with Plasmodium falciparum [1], 12% with Plasmodium falciparum [2] and 14% with HepG2.
